An excerpt weighted towards active compounds, which were near 4.8% of everything screened.
hcDAF-12 act: H. contortus DAF-12 nuclear receptor activators, primary screen, cell-based, luminescence, HEK293, lit1-tk-luc reporter. activation, % at 6.8 µM. AID 652067, 2013. 370,000 tested, 1.4% active. HEK293 hcDAF-12 lit1-tk-luc reporter; 0% DMSO, 100% Δ7-dafachronic acid;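 active means activation above the mean of all tested compounds plus 3 SD, cut at about 5.5% in these data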;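 further: 100% = response to 3 µM Δ7-dafachronic acid high control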
ssDAF12 agonist: S. stercoralis DAF-12 nuclear receptor activators, primary screen, cell-based, luminescence, HEK293, GRIP1 co-expression, lit1-tk-luc; AID 652126, 2013; HEK293 ssDAF-12/GRIP1 lit1-tk-luc reporter; % of 3 µM dafachronic acid response; Nuclear hormone receptor DAF-12 (Strongyloides stercoralis); activation, % at 6.8 µM; 370,000 tested, 1% active;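 active means activation above the mean over all tested compounds plus 3 SD, cut at about 0.9% in these data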;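 further: 0% = DMSO-only wells and 100% = 3 µM delta7-dafachronic acid wells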
hgDAF12 agonist: H. glycines DAF-12 receptor agonists, primary screen, cell-based, luminescence, HEK293, GAL4 fusion, UAS-luciferase | HEK293 GAL4-hgDAF12 UAS-luciferase reporter, agonist luminescence; normalized to butyrate control | Nuclear hormone receptor DAF-12 (Heterodera glycines), GAL4 fusion | activation, % at 6.8 µM | 370,000 tested, 1.8% active;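 active means activation above a cutoff set at the mean of all screened compounds plus 3 SD, cut at about 10% in these data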;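 further: 0% = DMSO wells and 100% = sodium butyrate wells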
SMARCA2 activ: SMARCA2 (BRM) function activators, primary screen, cell-based, luminescence, high throughput | MG213 cells, MMTV-luciferase reporter, dexamethasone, overnight | 370,000 tested, 1% active | AID 652017, 2013 | activation, % at 9.1 µM; in the data active means activation above about 7.8%;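 further: 0% = vehicle wells and 100% = reference activator wells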
DAX1 inh-1: DAX1 (NR0B1) inhibitors, primary screen, cell-based, HEK293, Gal4-DAX1, luciferase luminescence. inhibition, % at 6.75 µM. AID 504766, 2011. HEK293 Gal4-DAX1 luciferase reporter. Nuclear receptor subfamily 0 group B member 1 (Homo sapiens), P51843. 340,000 tested, 0.99% active;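 active means inhibition above the mean over all tested compounds plus 3 SD, cut at about 4.2% in these data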;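 further: 0% = DAX1-transfected cells with DMSO and 100% = empty-vector control cells with DMSO; inhibition shows as a rise in luminescence from relieved DAX1 repression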
Target sequence (P51843 207-470 limits assumed): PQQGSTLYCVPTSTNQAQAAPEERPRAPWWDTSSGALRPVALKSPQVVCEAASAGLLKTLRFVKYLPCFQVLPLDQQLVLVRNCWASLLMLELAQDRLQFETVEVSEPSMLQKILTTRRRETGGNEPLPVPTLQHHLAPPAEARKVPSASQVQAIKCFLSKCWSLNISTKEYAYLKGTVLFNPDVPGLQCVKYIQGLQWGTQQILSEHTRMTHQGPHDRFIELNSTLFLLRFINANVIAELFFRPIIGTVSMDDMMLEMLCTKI
DAX1 inh-2: DAX1 (NR0B1) inhibitors on StAR promoter, primary screen, cell-based, luminescence, SF-1 (NR5A1), full-length DAX-1; inhibition, % at 6.8 µM; AID 652010, 2013; 370,000 tested, 1.1% active; HEK293T StAR-luciferase reporter, SF-1/DAX-1 repression relief;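 active means inhibition above the mean over all tested compounds plus 3 SD, cut at about 3.6% in these data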;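 further: 0% = DAX-1 cells with DMSO and 100% = cells lacking DAX-1 with DMSO; higher inhibition means more luminescence from relief of DAX-1 repression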
SMARCA2 conf: SMARCA2 (BRM) function activators, confirmation, cell-based, luminescence, triplicate | shares compounds with SMARCA2 activ | MG213 cells, MMTV-luciferase with dexamethasone, overnight; MG213 cells expressing E1A, Rb sequestered; DMSO wells 0%, reference activator 100% | activation, % at 9.1 µM | 3,500 tested, 30% active | AID 652260, 2013;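 active means activation above its plate's cutoff, the mean activation of tested wells plus 3 SD, cut at about 7.9% in these data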
VP16 Luc act: GAL4-VP16 luciferase reporter activation, counter-screen for SMARCA2 (BRM) activator project, cell-based, pG5luc, luminescence, high throughput. shares compounds with SMARCA2 activ. HEK293 GAL4-VP16 pG5luc reporter; scaled: DMSO wells 0%, SAHA wells 100%. activation, % at 9.1 µM. 3,500 tested, 41% active;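 active means activation above the solvent-only control well mean plus 3 SD, averaged across control plates, cut at about 5.2% in these data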
Numbers without * were called inactive; nt = not tested or not shown.

SMILES	hcDAF-12 act	ssDAF12 agonist	hgDAF12 agonist	SMARCA2 activ	DAX1 inh-1	DAX1 inh-2	SMARCA2 conf	VP16 Luc act
CNC(=S)Nc1cccc2[nH]ncc12	0	-1	-1	-2	1	0	nt	nt
COc1ccccc1-c1nc(=S)c(C(C)=O)c(C)[nH]1	-1	-1	0	12*	nt	0	-1	2
Oc1ccc(Nc2nc(-c3cccnc3)cs2)cc1	nt	nt	nt	nt	0	nt	nt	nt
O=C(COC(=O)c1cccnc1Cl)Nc1nc(-c2ccccc2)cs1	1	-2	5	9.9*	0	1	1	2
CCCNC(=O)C1(C)CCCN(C(=O)c2cccc(Cl)c2)C1 (stereo unspecified)	-2	-1	-3	9.3*	nt	0	0	1
O=S1(=O)CC(N2CCCC2)CN1Cc1ccc(F)cc1 (stereo unspecified)	5	0	5	4	nt	-1	nt	nt
C=CCn1c(SCC(=O)NCc2ccco2)nnc1-c1ccc2ccccc2n1	-4	-2	2	8.3*	-1	-1	-1	1
O=C(Nc1ccccc1Cl)c1ccc(S(=O)(=O)NCC2CCCO2)cc1 (stereo unspecified)	-1	-1	0	0	0	0	nt	nt
O=C(O)CCSc1nnnn1-c1ccccc1	0	-1	-1	-1	1	0	nt	nt
NC1=NC(=O)/C(=C/C=C/c2cccs2)S1	1	0	5	16*	4.8*	0	8.6*	5.8*
CCCCCCSc1nsc(NC(=O)CC(C)C)n1	2	0	4	4	2	0	nt	nt
COc1ccc(C(=O)N/C(=C\c2ccc(OC)c(OC)c2)C(=O)N2CCCCC2)cc1	-1	-1	1	-1	-2	0	nt	nt
CCn1c(CCc2nc3ccccc3[nH]2)n[nH]c1=S	2	-2	3	-1	0	0	nt	nt
COC(=O)[C@@]12CCCCN1[C@H](c1ccc(-c3ccc(Cl)c(Cl)c3)cc1)[C@H]1C(=O)N(C)C(=O)[C@H]12	-1	-1	0	0	0	0	nt	nt
Cc1ccc(-c2nc(CN3CCCCC3)cc(CN3CCCCC3)c2O)cc1	1	-1	-5	8.2*	nt	1	3	2
Cc1cc(C)nc(S/C=C/C(=O)c2ccccc2F)n1	-1	-2	0	14*	6.2*	1	-13	2
CCCCSc1nnc(C)c(=O)[nH]1	2	-1	0	2	0	0	nt	nt
O=C1c2cccc3c(N4CCCCC4)ccc(c23)C(=O)N1CCO	1	0	6	8.5*	-1	0	7.8*	8.6*
COc1ccc(C2NC(=O)NC(C)=C2C(=O)Nc2cccc(C)c2C)cc1 (stereo unspecified)	-2	-1	0	1	1	-1	nt	nt
O=C1NC(=S)S/C1=C\C=C\c1ccc([N+](=O)[O-])o1	-1	-1	-6	24*	-1	-2	-16	3
COc1ccc2c(COC(=O)c3n[nH]c4ccccc34)cc(=O)oc2c1	3	0	8	9.5*	1	2	6	11*
Cc1ccccc1OCC(=O)N/N=C/C=C/c1ccccc1	0	-1	1	-1	0	1	nt	nt
CCN(CC)C(=O)Oc1ccc2ccccc2c1Cl	-2	-2	-2	6	1	0	nt	nt
COc1ccc(N(CC(=O)Nc2cccc([N+](=O)[O-])c2C)S(C)(=O)=O)cc1OC	0	-1	-3	1	0	0	nt	nt
CCCCOc1ccc(C(=O)NCCc2cccs2)cc1	nt	nt	nt	nt	1	nt	nt	nt
SMILES	hcDAF-12 act	ssDAF12 agonist	hgDAF12 agonist	SMARCA2 activ	DAX1 inh-1	DAX1 inh-2	SMARCA2 conf	VP16 Luc act
COc1ccc(NC(=O)Cn2c3ccc(OC)cc3c3nc4n(c(=O)c32)CCS4)cc1	0	-2	1	-1	1	-1	nt	nt
COc1cc(OC)cc(-c2noc(-c3csc([C@H]4C[C@H](O)[C@@H](CO)O4)n3)n2)c1	2	0	6	6	nt	3	nt	nt
CN(CC(=O)N1CCCCCC1)S(=O)(=O)c1ccc(Br)s1	-1	0	-1	3	nt	1	nt	nt
CC(=O)Nc1ccc(NC(=O)COc2ccc3c(c2)CCC3)cc1	0	-1	-1	2	2	0	nt	nt
CCN(CC)CCOc1ccc2c(c1)C(=NO)c1cc(OCCN(CC)CC)ccc1-2	3	-1	9	23*	3	2	76*	0
COc1cccc2oc3ccc(C#Cc4ccccn4)cc3c(=O)c12	3	0	11*	10*	2	3	3	10*
CCCCN1C(=O)N(c2nnc(C(C)(C)C)s2)C(O)C1c1ccc(C)cc1 (stereo unspecified)	-1	0	-4	10*	-1	1	-1	2
COc1ccc(OC)c(-c2nnc3n2N=C(c2ccc(OC)c(OC)c2)CS3)c1	-6	-2	-7	12*	-2	2	34*	17*
CCn1cc(C(=O)O)c(=O)c2cc(F)c(N3CCN(C(=S)NC(=O)c4ccccc4Cl)CC3)cc21	-1	-2	1	9.1*	4	0	3	2
CC(C)c1ccc(C2N3CC4([N+](=O)[O-])CN2CC([N+](=O)[O-])(C3)C4(C)C)cc1 (stereo unspecified)	2	-1	-2	13*	-1	0	0	0
CCN(CC(=O)NC1CC1)S(=O)(=O)c1ccc(C)cc1	0	-1	-2	0	-1	-1	nt	nt
CC(C)CNC(=O)C1c2ccccc2Oc2ccccc21	1	-1	2	14*	0	0	-1	1
Oc1ccccc1-c1nnc(-c2ccc(C(F)(F)F)cc2)o1	-1	0	6	9.9*	1	0	4	6.9*
COc1cccc(C2C(C(=O)OC(C)C)=C(C)Nc3ncnn32)c1 (stereo unspecified)	-1	-1	-1	8.2*	0	1	1	1
